EWS-Fli inh – inhibitors of EWS/Fli oncoprotein transcriptional activity; inhibition, % at 12.6 µM; A673 NR0B1-luciferase reporter, viability-normalised; 350,000 tested, 0.67% active;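 active means mean inhibition of at least 50% after viability correction, with every replicate also passing that limit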;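 further: firefly luciferase signal divided by Alamar Blue viability fluorescence both relative to DMSO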
HIV Env fusion – blocks HIV Env-driven cell-cell fusion; 360,000 tested, 1.1% active; AID 651610; HeLa-JRFL Env/CEM21 cell fusion, luciferase; inhibition, % at 12.3 µM;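 active means mean replicate inhibition score of at least 50 and every replicate individually at or above 50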;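 further: 0% = plate neutral controls and 100% = maraviroc near 300 nM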
Statin myotox sup – protects C2C12 myotubes from simvastatin toxicity; ATP luminescence, 48 h; scaled: DMSO 0, geranylgeraniol control 100; rescue of ATP level, % at 7.49 µM; 330,000 tested, 0.78% active;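 active means mean ATP rescue above about 67%, or every replicate alone reaching that limit, limit read from the data, passing the limit was not always enough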;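 further: myotubes were challenged with 10 µM simvastatin during compound exposure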
INS-1E GSIS act – GLuc luminescence reporter in INS-1E cells, primary screen for activators of glucose-dependent secretion of insulin; INS-1E GLuc reporter insulin secretion, 2-3 h; AID 743287; 370,000 tested, 0.61% active; activation, % at 16.6 µM;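 active means lowest replicate activation of at least 40%, so every replicate reaches that level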;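 further: 0% = median of neutral control wells and 100% = median of IBMX positive control wells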
PAX8 inh HTS – lowers PAX8-driven luciferase in RMG-I cells; AID 652154; inhibition, % at 12.6 µM; 360,000 tested, 1.2% active; RMG-I TPO-luciferase reporter, SteadyGlo, 24 h;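 active means mean replicate inhibition at least 60% with every replicate also reaching 60%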;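 further: luciferase light reporting Pax8 driven TPO promoter activity; plate controls were median of neutral control wells for no effect and mitoxantrone controls for full effect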
miR122 inh – blocks miR-122 activity in Huh7 sensor cells. Huh7 miR-122 Renilla luciferase sensor, 48 h; neutral wells = 0, positive control = 100. activation (reporter increase), % at 12.5 µM. 340,000 tested, 0.3% active. AID 602342;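 active means mean replicate activation score at least 90 and every replicate individually at or above 90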;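 further: higher luciferase means less miR-122 activity so hits act as miR-122 inhibitors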
Starred values were filed as active, the others as inactive; ? = inconclusive; . = no result given; ! = not active in a repeat; [ ] = dose if it differs, or a comment. Shown are actives, neighbours in structure and some others; about 3.1% of the full set was active somewhere.

SMILES | EWS-Fli inh | HIV Env fusion | Statin myotox sup | INS-1E GSIS act | PAX8 inh HTS | miR122 inh
COCC(=O)Nc1ccc2c(c1)C(=O)N(C)C[C@H](OC)[C@H](C)CN(C)[C@@H](C)CO2 | -0.1 | -2.5[16.7 µM] | 1.8 | 9.1 | -2.4 | .
COc1ccc(S(=O)(=O)N2CC[C@@H]3[C@@H](CO)Nc4ccc(-c5cccc(C#N)c5)cc4[C@@H]32)cc1 | 54.0* | . | -46.1 | 12.0 | 33.4 | 21.7[16.7 µM]
O=C(C[C@H]1C[C@@H]2c3cc(NC(=O)Cc4ccncc4)ccc3O[C@@H]2[C@H](CO)O1)NCc1ccccn1 | -1.1 | 12.6[16.7 µM] | 4.2 | -4.8 | -13.5 | 3.0[16.7 µM]
[N-]=[N+]=Nc1ccccc1C[C@@]1(C(=O)NCc2ccccc2)N=C(c2ccc(OCCCO)cc2)O[C@@H]1c1ccccc1N=[N+]=[N-] | 18.9 | 59.5*[16.7 µM] | . | . | 6.3 | .
Cc1noc(C)c1S(=O)(=O)N(C)C[C@H]1OCCCC[C@@H](C)Oc2ccc(NC(=O)CCCN(C)C)cc2C(=O)N([C@@H](C)CO)C[C@H]1C | 8.8 | 9.1[16.7 µM] | . | 16.9 | 4.1 | -8.3[16.7 µM]
Cn1nnnc1Sc1ncnc2scc(-c3ccc(-c4ccccc4)cc3)c12 | -5.3 | -79.1 | 4.3 | 10.1 | 77.2* | 21.6
Cc1ccccc1-c1ccc2c(c1)O[C@H](CN(C)C(=O)Nc1ccc(C(F)(F)F)cc1)[C@@H](C)CN([C@H](C)CO)S2(=O)=O | 9.0 | ? | -124.7 | -5.0 | 77.1* | 18.9[16.7 µM]
CCN1CCN(c2ccc(S(=O)(=O)N3CCOCC3)cc2NC(=O)c2cccc([N+](=O)[O-])c2)CC1 | 20.0 | 31.1 | . | -8.1 | -1.2 | .
Cc1ccc(S(=O)(=O)N[C@@H]2CC[C@H](CCNC(=O)C3CCCC3)O[C@H]2CO)cc1 | 3.3 | 8.6[16.7 µM] | 0.3 | 2.5 | -5.9 | 3.2[16.7 µM]
Cc1cc(C)nc(Sc2nc(Cl)nc(N(c3ccccc3)c3ccccc3)n2)n1 | . | 13.6 | 101.6* | 13.9 | . | -2.1
CCNC(=O)[C@H]1[C@H](CO)[C@H]2Cn3c(ccc(C4=CCCCC4)c3=O)[C@@H]1N2CC | -7.5 | . | . | 4.2 | . | .
COc1ccc(-c2cnn3c(N)c(S(=O)(=O)c4ccccc4)cnc23)cc1 | . | 14.7 | -48.1 | . | -0.7 | -1.8
Cc1ccc(C(=O)NNc2ncnc3c2cnn3C)cc1 | -16.1 | -1.4 | -7.4 | -6.0 | -0.3 | .
CCCC#Cc1ccc([C@@H]2[C@@H](CO)N3CCCCN(Cc4cccnc4)C[C@@H]23)cc1 | 1.0 | . | 15.4 | 4.8 | -5.2 | -1.1[16.7 µM]
CCCn1c2c(c(O)c(C(=O)NC)c1=O)CCCC2 | . | . | 118.9* | . | . | -5.1
O=C(CCCN1C(=O)/C(=C/c2cccc(Br)c2)SC1=S)Nc1cccnc1 | -19.0 | -11.1 | . | -14.5 | 94.1* | -3.3
C[C@@H]1CCCCO[C@@H](CN(C)S(=O)(=O)c2ccc(Cl)cc2)[C@@H](C)CN([C@@H](C)CO)C(=O)c2cc(NC(=O)CCC(F)(F)F)ccc2O1 | -1.3 | -8.2[16.7 µM] | . | 7.3 | -3.7 | 4.4[16.7 µM]
COC(=O)c1c(N)sc(C(=O)NCCc2ccccc2)c1C | 83.3* | 43.8 | -15.0 | 25.1 | 65.4* | 0.8
Cc1onc(-c2ccccc2Cl)c1C(=O)N1CCC(C(N)=O)CC1 | 6.1 | 7.9 | 0.3 | 1.6 | -2.1 | -2.3
C=C1C(=O)O[C@H]2C[C@H]1[C@@H](OC(C)=O)C/C(C)=C/CC/C(C)=C\CC[C@]2(C)O | 55.7* | 80.8* | -45.1 | . | 111.3* | -11.2
Cc1ccc2c(CSc3nc4ccccc4c(=O)n3CCCO)cc(=O)oc2c1C | . | . | -7.2 | . | . | -3.7
COCC(=O)N1C[C@@H](C)[C@@H](OC)CN(C)C(=O)c2ccc(NC(=O)c3ccc(OC)cc3)cc2OC[C@@H]1C | -1.1 | -15.2[16.7 µM] | -4.3 | 9.6 | -19.3 | .
COc1ccc(/C=N/NC(=O)Nc2cccc3nsnc23)cc1OC | 28.7 | . | . | . | 86.3* | .
O=C(OCCCN1CCOCC1)c1ccc(O)c(O)c1 | 12.1 | -10.7 | . | -8.7 | -6.9 | .
Cn1c(CN2CCCCC2)nc2cc(NC(=O)c3cccc(Br)c3)ccc21 | . | 67.1* | -0.9 | . | . | 5.2
SMILES | EWS-Fli inh | HIV Env fusion | Statin myotox sup | INS-1E GSIS act | PAX8 inh HTS | miR122 inh
CSc1nc(-c2ccccc2)c(C#N)c(=O)[nH]1 | 5.9 | -0.5 | -22.7 | -15.3 | -19.1 | -2.0
C[C@@H]1CCCCO[C@@H](CN(C)CC2CCCCC2)[C@@H](C)CN([C@H](C)CO)C(=O)c2cc(NS(=O)(=O)c3ccc(Cl)cc3)ccc2O1 | 5.9 | -55.6 | -5.3 | -11.3 | 23.3 | -6.8
CCN1C(=O)[C@H]2[C@H]3CN=C(SCc4ccc(C#N)cc4)N3[C@@](C)(C(=O)OC)[C@H]2C1=O | 9.1 | 9.7 | -0.2 | 9.9 | -15.5 | -5.4
C[C@H]1CN([C@@H](C)CO)S(=O)(=O)c2ccc(/C=C/c3ccccc3)cc2O[C@@H]1CN(C)C(=O)Nc1cc(F)ccc1F | -4.8 | -12.3[16.7 µM] | 4.5 | 3.3 | -17.7 | 0.0[16.7 µM]
C[C@@H]1CN([C@@H](C)CO)S(=O)(=O)c2ccc(-c3ccccc3)cc2O[C@H]1CN(C)Cc1cccc(F)c1 | 13.7 | 52.3[16.7 µM] | -70.3 | -2.1 | . | 23.5[16.7 µM]
N#Cc1ccsc1NC(=O)COC(=O)CCS(=O)(=O)c1ccccc1 | 5.6 | 0.6 | -0.2 | -23.7 | -11.8 | -7.5
O=C(CCc1ccc(S(=O)(=O)NCc2ccccc2)cc1)NCc1cccnc1 | -2.7 | . | . | 16.7 | 127.3* | 1.8
COc1ccc(/C=N/NC(=O)CCn2c3ccccc3c3ccccc32)cc1OC | -8.0 | 13.5 | . | 54.3* | -4.7 | .
NC(=O)COC(=O)C(Cc1ccccc1)NS(=O)(=O)c1ccccc1F (configuration not stated) | . | -23.8 | 109.3* | . | 4.8 | 4.1
CC(C(=O)NC(C)(C)C)n1c(C(c2ccccc2)c2ccccc2)nc2ccccc21 (configuration not stated) | -6.1 | 87.0* | . | -49.7 | 10.2 | .
Cc1c(NC(=O)c2cccc(NC(=O)COc3ccccc3)c2)c(=O)n(-c2ccccc2)n1C | -9.9 | 0.5 | 11.8 | 6.1 | -1.2 | -10.2
CC[C@]1(C(=O)OC)[C@H]2C(=O)N(Cc3ccccc3)C(=O)[C@H]2[C@H]2CN=C(SCc3ccc(C)cc3)N21 | 4.6 | 69.4* | -12.2 | -10.3 | 4.6 | -5.4
COc1cccc(-c2ccc3c(c2)[C@@H]2[C@@H](CCN2S(=O)(=O)c2cccc(OC)c2)[C@H](CO)N3)c1 | -0.3 | . | -7.2 | 1.6 | 73.4* | -4.0[16.7 µM]
N#CCCCC#Cc1ccc2c(c1)COc1c3ccccc3nn1-2 | 66.8* | -70.3 | -61.9 | . | 32.0 | -2.8
